Drawing on PubChem BioAssay (NCI), this text covers growth for nine compounds.

Some test systems named below: SR leukemia; OVCAR-8 ovarian; OVCAR-5 ovarian; OVCAR-4 ovarian; SK-OV-3 ovarian; OVCAR-3 ovarian; HS 578T breast; NCI/ADR-RES ovarian; T-47D breast; BT-549 breast; MDA-MB-435 melanoma; SW-620 colon; MCF7 breast; HCT-116 colon; HCC-2998 colon; KM12 colon; RPMI-8226 leukemia; IGROV1 ovarian.
Common to all, as to assay: NCI-60 one-dose screen, 48 h (100 = growth as untreated, 0 = no growth, -100 = all killed)
Holding throughout (conditions): 10 µM unless noted

Molecules are shown by their SMILES. This is part of a sample that, as a whole, favours compounds with a hit. Of some 83,000 tested, about 20% had one in any assay.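 Method: cells in 96-well plates; compound added at one concentration; 48 h incubation; percent growth measured; values under 10 scored active.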 A number with no mark means an inactive call. The source made the active and inactive calls.

For the compound `Cc1cccc(NCc2cn(-c3ccc(C(=O)O)cc3)nc2-c2ccc(C(=O)O)cc2)n1`, the growth in the experiment with SR leukemia was 111%; with OVCAR-8 ovarian it was 110%; in the experiment with OVCAR-5 ovarian it was 95.2%; in the experiment with OVCAR-4 ovarian, 105%; in the experiment with SK-OV-3 ovarian it was 110%; in the experiment on OVCAR-3 ovarian, 106%. Also, the growth is 96.9% with HS 578T breast; 108% with NCI/ADR-RES ovarian; 100% in the experiment on T-47D breast; 104% in the experiment on BT-549 breast; 101% in the experiment on MDA-MB-435 melanoma; 99.9% in the experiment on SW-620 colon. The growth in the experiment on MCF7 breast is 97.4%; with HCT-116 colon, 107%; in the experiment with HCC-2998 colon, 112%; with KM12 colon, 102%.
As for `C=CCc1cc(C)ccc1NC(C(=O)NCC(=O)OC)c1ccccc1` (stereo not given), the growth in the experiment on SR leukemia was 95%; in the experiment on OVCAR-8 ovarian, 100%; in the experiment on OVCAR-5 ovarian it was 86.7%; in the experiment with OVCAR-4 ovarian it was 105%; in the experiment on SK-OV-3 ovarian, 91.2%; in the experiment on OVCAR-3 ovarian, 105%. Also, the growth is 106% in the experiment with HS 578T breast; 92.7% with NCI/ADR-RES ovarian; 77.2% in the experiment with T-47D breast; 93.7% with BT-549 breast; 101% in the experiment on MDA-MB-435 melanoma; 117% with SW-620 colon. Moreover, the growth in the experiment with MCF7 breast was 89.8%; in the experiment on HCT-116 colon, 101%; in the experiment on HCC-2998 colon, 98.7%; in the experiment with KM12 colon it was 99.4%.
With `CCOC(=O)NCCc1ccccc1`, the growth in the experiment with SR leukemia is 74%; in the experiment on OVCAR-8 ovarian, 108%; in the experiment with OVCAR-5 ovarian it was 112%; in the experiment with OVCAR-4 ovarian, 121%; with SK-OV-3 ovarian, 106%; in the experiment on OVCAR-3 ovarian it was 116%. Also, the growth was 105% in the experiment with HS 578T breast; 106% in the experiment on T-47D breast; 108% with BT-549 breast; 108% in the experiment with MDA-MB-435 melanoma; 99.2% with SW-620 colon; 99.1% in the experiment with MCF7 breast. Further, the growth is 108% in the experiment on HCT-116 colon, 90.3% in the experiment with HCC-2998 colon and 108% in the experiment with KM12 colon.
For the compound `CCCCCCCNC(=O)CCCNc1ncnc2c1ncn2-c1cccc(C(C)O)c1` (stereo not given), the growth in the experiment with SR leukemia is 84.2%; in the experiment on OVCAR-8 ovarian, 91.1%; with OVCAR-5 ovarian, 88.2%; with OVCAR-4 ovarian, 84.8%; in the experiment on SK-OV-3 ovarian it was 104%; in the experiment with OVCAR-3 ovarian, 87.1%. Also, the growth in the experiment on HS 578T breast is 97.4%; with NCI/ADR-RES ovarian, 95.8%; in the experiment with T-47D breast, 74.1%; in the experiment with BT-549 breast, 93.5%; in the experiment with MDA-MB-435 melanoma, 97.5%; in the experiment with SW-620 colon, 101%. Moreover, the growth in the experiment on MCF7 breast is 86.6%; with HCT-116 colon it was 104%; in the experiment on HCC-2998 colon, 103%; with KM12 colon, 95.6%.
Turning to `c1ccc(OCc2nnc(-c3ccc(Oc4ccccc4)cc3)o2)cc1`, the growth with SR leukemia is 85.8%; with OVCAR-8 ovarian, 99.1%; with OVCAR-5 ovarian, 104%; with OVCAR-4 ovarian, 98.7%; in the experiment on SK-OV-3 ovarian it was 96.9%; in the experiment with OVCAR-3 ovarian, 98.3%. The growth in the experiment on HS 578T breast was 99%; in the experiment with NCI/ADR-RES ovarian, 96.9%; with T-47D breast, 74.3%; in the experiment on BT-549 breast, 101%; with MDA-MB-435 melanoma it was 101%; in the experiment with SW-620 colon, 103%. Further, the growth in the experiment with MCF7 breast was 99.3%; in the experiment with HCT-116 colon, 100%; in the experiment on HCC-2998 colon, 114%; in the experiment with KM12 colon it was 93.7%.
Take `Cc1nc2ccccc2n1-c1ncnc2c1CC(C)c1ccccc1N2C` (stereo not given): the growth in the experiment with SR leukemia was 19.7%; in the experiment on OVCAR-8 ovarian it was 85%; with OVCAR-5 ovarian, 101%; in the experiment on OVCAR-4 ovarian it was 92.4%; in the experiment with SK-OV-3 ovarian it was 85.9%; in the experiment with OVCAR-3 ovarian, 94.6%. The growth with HS 578T breast was 82.5%; with NCI/ADR-RES ovarian it was 67.8%; in the experiment with T-47D breast, 72.1%; with BT-549 breast, 92.3%; with MDA-MB-435 melanoma it was 8.87% (active); in the experiment on SW-620 colon, 68%. The growth in the experiment on MCF7 breast is 61.8%; with HCT-116 colon, 96.2%; in the experiment on HCC-2998 colon, 90%; in the experiment with KM12 colon, 73.6%.
As for `COC(=O)[C@H](C)NC(=O)NC(=O)NC(=O)CI`, the growth was -23% (active) in the experiment with SR leukemia; 97% in the experiment on OVCAR-8 ovarian; 108% in the experiment on OVCAR-5 ovarian; 64.7% in the experiment with OVCAR-4 ovarian; 107% in the experiment on SK-OV-3 ovarian; -19.2% (active) with OVCAR-3 ovarian. Also, the growth was 114% with HS 578T breast; 89.7% with NCI/ADR-RES ovarian; 44.6% with T-47D breast; 84.3% with BT-549 breast; 63% in the experiment with MDA-MB-435 melanoma; -33.4% (active) with SW-620 colon. The growth in the experiment with MCF7 breast was 17.7%; in the experiment on HCT-116 colon, 98.6%; with HCC-2998 colon, 94.6%; in the experiment with KM12 colon, 98.5%.
For the compound `O=C(CSc1nc2ccccc2[nH]1)Nc1cccc(Cl)c1`, the growth with RPMI-8226 leukemia was 102%; with OVCAR-8 ovarian, 106%; with OVCAR-5 ovarian, 98.7%; in the experiment on OVCAR-4 ovarian it was 95.7%; with SK-OV-3 ovarian, 97.9%; in the experiment with IGROV1 ovarian, 96.2%. Besides, the growth in the experiment on OVCAR-3 ovarian is 102%; with HS 578T breast, 91.9%; in the experiment on NCI/ADR-RES ovarian, 103%; with T-47D breast, 83.4%; in the experiment on BT-549 breast, 103%; in the experiment on MDA-MB-435 melanoma, 102%. Also, the growth in the experiment on SW-620 colon is 95.7%; in the experiment with MCF7 breast it was 102%; in the experiment with HCT-116 colon, -54.9% (active); in the experiment on HCC-2998 colon it was 103%; in the experiment with KM12 colon, 99.5%.
Turning to `COc1cc(/C=C/c2c(C(C)=O)c(C)nc3ccccc23)cc(OC)c1OC`, the growth in the experiment on RPMI-8226 leukemia was 23.6%; in the experiment on OVCAR-8 ovarian, 52.6%; with OVCAR-5 ovarian, 61.3%; in the experiment with OVCAR-4 ovarian, 52.7%; with SK-OV-3 ovarian, 36.6%; with IGROV1 ovarian it was 32%. The growth in the experiment with OVCAR-3 ovarian was 15.1%; in the experiment with HS 578T breast, -16.7% (active); with NCI/ADR-RES ovarian it was 23.1%; in the experiment on T-47D breast it was 39.7%; with BT-549 breast it was 48.4%; in the experiment on MDA-MB-435 melanoma, -0.529% (active). The growth is 29.6% with SW-620 colon; 19.3% with MCF7 breast; 23.9% in the experiment with HCT-116 colon; 54.8% in the experiment on HCC-2998 colon; 29.1% in the experiment on KM12 colon.
